Assay [1] in a line: blockers of polyQ-driven CASP3 activation – cell-based (AID 1583). Particulars: polyglutamine-induced caspase-3 activation, cell assay; stronger effect = higher value;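 tested at 10 µM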.
Assay [2] is described as follows: yeast 75Q aggregation reduction – 75Q-TubU reporter (AID 1593). The following applies: Yeast 75Q polyglutamine aggregation reporter.
Assay [3] is described as follows: restoration of touch response, mutant HTT neurons – whole organism, C. elegans mechanosensory neurons, N-terminal huntingtin (AID 1599). The following applies: C. elegans polyQ-huntingtin mechanosensory neurons, stronger effect = higher value.
Assay [4] in a line: blockers of cytochrome c efflux from mitochondria – biochemical, purified mitochondria (AID 1603).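 Further: mouse liver mitochondria challenged with calcium chloride; signal normalized to the plate average as 100%.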 Particulars: stronger effect = lower value.
Assay [5] in a line: polyglutamine aggregate formation blockers (AID 1604). Particulars: polyglutamine-induced protein aggregation inhibition assay; stronger effect = higher value; tested at 2.5 µM.
A short description of assay [6]: rescue of PC12 cells from polyQ htt toxicity – LDH release (AID 1610). Particulars: PC12 mutant huntingtin toxicity, final LDH at 4 uM, stronger effect = lower value.
Assay [7] in a line: glutamate transport activators, MN-1 cells, MN-1 cell line (AID 1612).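 Further: tested at 1 µM final; 0% = mean of DMSO vehicle wells on each plate; positive means more glutamate uptake than control and negative means less.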 The following applies: MN-1 motor neuron cells, stronger effect = higher value.
Assay [8] is described as follows: GFP-Q80 aggregate reduction, neuronal-like cells, cell-based, NGF-treated PC12, GFPQ80 (AID 1614).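 Further: lower means fewer inclusions and 0 means no inclusions at all.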 The following applies: PC12 NGF-treated GFP-polyQ80 inclusion reduction.
Assay [9] is described as follows: 75Q-TubH aggregate inhibition, S. cerevisiae, yeast (AID 1616). The following applies: S. cerevisiae 75Q-TubH polyglutamine aggregation suppression; stronger effect = higher value.
Assay [10] in a line: compounds altering circadian rhythm period length – cell-based, LOPAC library, luminescence reporter (AID 2774; call rule not given here;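 further: values are relative to mean of DMSO wells on each plate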). The following applies: circadian reporter cells, at 7 µM, actives lie on both sides.
Assay [11] has as its system Hepatitis C virus NS3 helicase. Put plainly: blockers of NS3h binding to ssDNA – biochemical, fluorescence polarization, LOPAC1280 library, primary screen (AID 687035; in the data active means inhibition above about 37%). The following applies: Purified HCV NS3 helicase, Cy5-dT15 ssDNA binding fluorescence polarization; stronger effect = higher value; concentration not given here. On the technique in general: In fluorescence polarisation assays a small probe gives low polarisation when free and higher when bound to something large.

The nature of assay [12]: compounds altering Cy5-DNA-NS3h complex signal – biochemical, LOPAC1280, artefact control for HCV NS3 helicase inhibitor project (AID 687037; call rule not given here). The following applies: Cy5-DNA-NS3h complex fluorescence interference counterscreen.
Assay [13] is described as follows: EMT-state selective cytotoxicity in co-culture – imaging, PC-3E GFP, TEM4-18 mCherry, primary screen (AID 1345086).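 On all read-outs here: cells exposed to compound for 72 h before imaging.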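 On red/green cell ratio (normalised): normalised mesenchymal count divided by normalised epithelial count so high means epithelial killing.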 The following applies: PC-3E GFP / TEM4-18 mCherry co-culture, imaging cell counts, at 1 µM; for red/green cell ratio (normalised): actives lie on both sides, counts scaled to control wells, 1 = unselective.
Assay [14] has as its system Aerobactin synthetase IucA (Klebsiella pneumoniae). Put plainly: inhibition of K. pneumoniae IucA enzyme – biochemical, Tocris library, absorbance (AID 1345561; call rule not given here;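 further: 100% = enzyme without compound and 0% = no enzyme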). The following applies: purified IucA enzyme assay, absorbance (OD) read-out; stronger effect = lower value;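 tested at 8 µM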.
Assay [15] can be described thus: viability loss in pontine glioma line – cell-based, SU-DIPG-XVII, MIPE5.0, CellTiter-Glo, qHTS, dose response (AID 1347060; cut-off not given, nearly all actives have AC50 up to about 26 µM). Particulars: CellTiter-Glo ATP luminescence. A general note: In ATP-based viability assays light output follows the ATP content of the culture.
Assay [16] is described as follows: viability loss in pontine glioma line – cell-based, JHH-DIPG-1, MIPE4.0, CellTiter-Glo, qHTS, dose response (AID 1347062; cut-off not given, nearly all actives have AC50 up to about 27 µM). Particulars: JHH-DIPG-1 viability, CellTiter-Glo ATP luminescence.
Assay [17] is described as follows: viability loss in pontine glioma line – cell-based, SU-DIPG-IV, MIPE4.0, CellTiter-Glo, qHTS, dose response (AID 1347063; cut-off not given, nearly all actives have AC50 up to about 30 µM;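 further: compound exposure lasted 48 hours before the viability readout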). The following applies: CellTiter-Glo ATP luminescence.
A short description of assay [18]: viability loss in pontine glioma line – cell-based, SU-DIPG-XXV, MIPE5.0, CellTiter-Glo, qHTS, dose response (AID 1347065; cut-off not given, nearly all actives have AC50 up to about 26 µM;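 further: cells exposed to compound for 48 hours before ATP readout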). Particulars: CellTiter-Glo ATP luminescence.
Assay [19] in a line: growth inhibition of DIPG cells – cell-based, MIPE4.0 library, CellTiter-Glo luminescence, qHTS (AID 1347066; cut-off not given, nearly all actives have AC50 up to about 30 µM;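 further: cells exposed to compound for 48 hours before readout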). The following applies: SU-DIPG-VI viability, CellTiter-Glo ATP luminescence.
Assay [20] can be described thus: JHH-DIPG-1 glioma cell viability, MIPE5.0 library, CellTiter-Glo luminescence, qHTS (AID 1347067; cut-off not given, nearly all actives have AC50 up to about 26 µM;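 further: cells exposed to compound for 48 hours before readout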). Particulars: JHH-DIPG-1 glioma viability, CellTiter-Glo ATP luminescence.
Assay [21] can be described thus: growth inhibition of DIPG cells – cell-based, MIPE5.0 library, qHTS (AID 1347068; cut-off not given, nearly all actives have IC50 up to about 30 µM;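 further: cells exposed to compound for 48 hours before viability readout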). Particulars: SU-DIPG-XXV viability. On the technique in general: In qHTS, concentration-response curves come from the screen itself.
Assay [22] in a line: viability loss with induced miR-34 in A549 – imaging, A549 dox-inducible miR-34, nuclei and caspase counts, primary screen (AID 1347080;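 active means compounds whose cell count with miR-34 switched on is under 0.7 times the count with it off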). Particulars: A549 miR-34 inducible, Hoechst nuclei count, 48 h.
Assay [23] is described as follows: blockers of cellular phospholipid synthesis – cell-based, LOPAC library, screen 4, primary screen (AID 1347384; call rule not given here). Particulars: animal cells, phospholipid biosynthesis inhibition screen; at 10 µM.
For assay [24], the target named is Mitogen-activated protein kinase 7 (Homo sapiens) (UniProt Q13164). Put plainly: Gal4-ERK5 driven luciferase induction – cell-based, HTS, primary screen (AID 1508626;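 active means luciferase signal above three times the same-plate solvent-only control wells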;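 further: luciferase driven by Gal4-ERK5 fusion binding five Gal4 sites before minimal TATA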). Particulars: HeLa Gal4-ERK5 transactivation, 18 h, at 5 µM, stronger effect = higher value.
The nature of assay [25]: galactose survival enhancers in mitochondrial complex I cybrids – cell-based, galactose medium, ATP luminescence, primary screen (AID 1645843;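 active means z-score of at least 1.8 in each of two replicates, scored against plate mean and spread of sample wells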;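 further: positive z means more ATP and so rescue of galactose-driven cybrid death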). Particulars: complex I mutant cybrid cells, 72 h, stronger effect = higher value.
[26] abbreviates: measured here: epithelial PC-3E GFP cell survival.
The mark [27] stands for this setting: measured here: mesenchymal TEM4-18 mCherry cell survival.

Values joined by “and” are separate entries in the source; they are usually repeats but may differ in a detail not shown here. Equal values may be shown once. Records with an inconclusive call do not appear. For part of these data: Potency and affinity values are given separately. Active and inactive are the calls of the source.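 How the source made its calls, unless noted: active means compounds killing one labelled cell type while sparing the other, by normalised counts and ratio limits, not self-fluorescent; inactive means the rest.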

Chain of Mitogen-activated protein kinase 7 (Homo sapiens) (Q13164 whole entry, looked up, the tested form may be a part): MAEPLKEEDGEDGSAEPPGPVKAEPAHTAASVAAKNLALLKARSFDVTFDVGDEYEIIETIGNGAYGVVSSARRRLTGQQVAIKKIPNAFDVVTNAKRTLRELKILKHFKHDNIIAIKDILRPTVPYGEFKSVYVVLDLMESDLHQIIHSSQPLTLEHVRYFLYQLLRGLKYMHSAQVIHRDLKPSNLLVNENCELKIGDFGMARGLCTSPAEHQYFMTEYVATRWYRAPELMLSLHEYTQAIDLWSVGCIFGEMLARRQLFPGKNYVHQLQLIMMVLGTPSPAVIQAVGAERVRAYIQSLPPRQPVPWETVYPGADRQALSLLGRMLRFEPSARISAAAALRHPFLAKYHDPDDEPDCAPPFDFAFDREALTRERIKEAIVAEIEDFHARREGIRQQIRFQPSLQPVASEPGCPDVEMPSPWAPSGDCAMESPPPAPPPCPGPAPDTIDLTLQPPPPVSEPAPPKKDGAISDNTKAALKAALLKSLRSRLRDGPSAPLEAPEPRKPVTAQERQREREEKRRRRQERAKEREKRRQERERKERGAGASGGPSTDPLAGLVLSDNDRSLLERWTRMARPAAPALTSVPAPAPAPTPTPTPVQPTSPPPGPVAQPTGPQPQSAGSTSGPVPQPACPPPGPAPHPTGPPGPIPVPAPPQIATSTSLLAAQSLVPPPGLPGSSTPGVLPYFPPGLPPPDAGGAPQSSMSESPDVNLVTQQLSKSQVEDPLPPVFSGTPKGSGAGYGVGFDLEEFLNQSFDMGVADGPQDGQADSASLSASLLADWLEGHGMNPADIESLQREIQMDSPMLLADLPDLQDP

Broadly, the inhibition is the drop in the measured response relative to a control, in per cent. What is called remaining activity is the signal under treatment as a percentage of the control signal. For orientation: IC50 means the concentration needed to halve the response being measured. With `NCCCCNCCCN`, the inhibition in assay [1] is 7.23%; in [11], -2% (inactive). In addition, the score in assay [2] turned out to be 1. The rescue above control in assay [3] was -7.17. Moreover, in assay [4], the cytochrome c release ratio turned out to be 1.12. The compound also gave an inhibition of aggregation in [5] of 57.8%. In [6], this compound gave a normalised LDH release of 0.936. In [7], the glutamate uptake change was -3.1%. This compound also showed an inclusion score in assay [8] of 2. Also, the aggregation suppression score in [9] is 0.846. In addition, the period change in [10] is 0.115 h (inactive). The fluorescence ratio (interference) in assay [12] is 1 (inactive). The red/green cell ratio (normalised) in [13] is 0.89 (inactive). In addition, the normalised cell number in [13] (setting [26]) worked out at 0.98; in assay [13] (setting [27]), 0.87. The remaining activity in assay [14] was 101% (inactive). Also, the call in [15], in [16], in assay [17], in [18], in assay [19] and in assay [20] was inactive. The compound was classed as inactive in [23]. Moreover, the IC50 in assay [21] is 1.18 nM (active). For the same compound, the fold change was 0.943 (inactive) and 0.936 (inactive) in assay [22] (stronger effect = lower value, cell number ratio, induced over uninduced); 1.92 and 0.604 in assay [22] (measured here: relative caspase fold change +Dox/-Dox). Moreover, the cell count in [22] (measured here: total cells with miR-34 induction, stronger effect = lower value) was 9580 and 9960; in [22] (measured here: total cells without miR-34 induction) it was 10200 and 10600. In addition, the luciferase signal in assay [24] is 48 AU (inactive). Besides, the z-score in [25] is -0.635 (inactive) and -0.08 (inactive).
For the compound `CC1CC(O)C2C=CC(CC(=O)O1)O2` (centres undefined), the red/green cell ratio (normalised) in [13] was 0.76 (inactive). For the same compound, the figures for the normalised cell number in [13] (setting [26]) and in assay [13] (setting [27]) were 0.7 and 0.53, respectively.
Consider `C[C@@H]1O[C@@H](O[C@H]2[C@@H](Oc3cc(O)c4c(c3)O[C@H](c3ccc(O)cc3)CC4=O)O[C@H](CO)[C@@H](O)[C@@H]2O)[C@H](O)[C@H](O)[C@H]1O`, for which the red/green cell ratio (normalised) in [13] was 1.11 (inactive). Further, the values for the normalised cell number in [13] (setting [26]) and in assay [13] (setting [27]) were 0.94 and 1.04, respectively.
As to `CC(=O)O[C@H]1CC2CCC3C(CC[C@@]4(C)C3C[C@H]([N+]3(C)CCCCC3)[C@@H]4OC(C)=O)[C@@]2(C)C[C@@H]1[N+]1(C)CCCCC1` (some centres undefined), in assay [13], the red/green cell ratio (normalised) is 0.99 (inactive). In addition, the normalised cell number was 0.95 in [13] (setting [26]) and 0.94 in assay [13] (setting [27]).
As to `OCc1cc(Br)ccc1Cl`, the red/green cell ratio (normalised) in [13] was 1.07 (inactive). The normalised cell number was determined as 1.07 in assay [13] (setting [26]) and 1.14 in assay [13] (setting [27]).
Consider `O=c1c(-c2ccc(O)cc2)coc2c(C3O[C@H](CO)[C@@H](O)[C@H](O)[C@H]3O)c(O)ccc12` (some centres undefined), for which, in assay [13], the red/green cell ratio (normalised) is 1 (inactive). For the same compound, the normalised cell number is 1.12 in assay [13] (setting [26]) and 1.13 in [13] (setting [27]).
On to `CCSC(SCC)[C@@H]1NC(=O)O[C@H]1[C@H](O)[C@H](O)CO`, for which, in [13], the red/green cell ratio (normalised) is 1 (inactive). Besides, the normalised cell number in [13] (setting [26]) and in assay [13] (setting [27]) was 1.12 in each case.
Turning to `COc1c(N2CC[C@@H](CN)C2)c(F)cc2c(=O)c(C(=O)O)cn(CCCCN3C(=O)c4ccccc4C3=O)c12`, in assay [13], the red/green cell ratio (normalised) is 1 (inactive). For the same compound, the normalised cell number in assay [13] (setting [26]) and in assay [13] (setting [27]) was 1.09 each time.
For `O=C(O)CNC(=O)c1ccc([C@H](O)c2ccccc2)cn1`, the red/green cell ratio (normalised) in [13] was 0.86 (inactive). Moreover, the normalised cell number in assay [13] (setting [26]) is 1.15; in [13] (setting [27]), 0.99.

The values are drawn from PubChem BioAssay.
